High-throughput results as filed in PubChem.
Hits are enriched below; roughly 2.4% of the tested compounds scored in any of these assays.
D2 ag-1: human D2 receptor agonism in beta-arrestin assay. P14416. DiscoveRx PathHunter D2 beta-arrestin, luminescence, 90 min; 100% = 57 uM dopamine signal. activation, % (test concentration not listed). actives 0.084% (n = 360,000). AID 624465; in the data active = activation above about 40%; inconclusive = between about 15% and that limit
Target sequence (P14416 whole entry, looked up): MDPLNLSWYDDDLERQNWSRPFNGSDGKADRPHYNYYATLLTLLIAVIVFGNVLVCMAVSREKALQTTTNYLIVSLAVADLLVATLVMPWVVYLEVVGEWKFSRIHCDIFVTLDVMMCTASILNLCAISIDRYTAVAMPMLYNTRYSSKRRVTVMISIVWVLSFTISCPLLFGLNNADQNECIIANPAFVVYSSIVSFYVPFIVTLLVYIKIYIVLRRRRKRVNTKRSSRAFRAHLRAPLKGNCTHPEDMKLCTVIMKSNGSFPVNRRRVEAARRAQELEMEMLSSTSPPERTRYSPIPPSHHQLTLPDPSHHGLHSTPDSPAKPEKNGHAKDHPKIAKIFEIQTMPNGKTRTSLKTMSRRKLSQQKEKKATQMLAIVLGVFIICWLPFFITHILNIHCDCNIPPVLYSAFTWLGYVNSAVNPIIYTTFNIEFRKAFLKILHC
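DiscoveRx PathHunter D2 beta-arrestin cells (2,100/well) attached overnight, then compound-stimulated 90 min at 37 C in HBSS/10 mM HEPES/0.1% Tween-20 buffer; beta-galactosidase complementation read by luminescence after 1 h at ambient temperature. Dopamine 57 uM final (EC100) as control.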
D2 PAM-1: positively modulates the human D2 dopamine receptor allosterically; P14416; HEK293 T-REx D2, calcium flux, EC20 dopamine potentiation; potentiation, % at 10 µM; actives 0.34% (n = 340,000);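 active = potentiation over 3 SD above the plate norm, cut at about 30% in these data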; note: 0% is about no effect
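Cells plated with tetracycline inducer and held overnight at 30 C; calcium dye loaded 30–90 min at room temperature; baseline taken, compound added and read 180 s; EC20 dopamine then added and read 180 s.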
D2 antag: antagonizes the human D2 dopamine receptor; actives 2% (n = 340,000); AID 485344; P14416; HEK293 TREx D2 cells, calcium flux, dopamine EC80; inhibition, % at 10 µM; in the data active = inhibition above about 30%; inactive = below that, where a call was filed; note: 0% is about no effect
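Calcium mobilization kinetics were recorded at 1 s intervals in tetracycline-induced HEK293 T-REx D2 cells, first for 180 s after compound addition and then 180 s after EC80 dopamine.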
D2 ag-2: D2 dopamine receptor (human) agonism; actives 0.53% (n = 340,000); activation, % at 2 µM; HEK293 T-REx D2 cells, calcium flux agonist mode; P14416;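 active = activation over 3 SD above normal in the single-dose calcium agonist read, cut at about 30% in these data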; note: 0% is about no effect
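Tetracycline-induced HEK293 Trex cells with D2 receptor force-coupled to calcium signaling, plated overnight at 30 C and loaded with no-wash calcium dye. Calcium flux read kinetically for 180 s after compound addition; responses flag agonists.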
D2 PAM-2: human D2 receptor positive allosteric modulation | potentiation, % (concentration not given with the values) | AID 624464 | DiscoveRx D2 beta-arrestin cells, luminescence, 90 min; 100% = 57 uM dopamine signal | actives 0.23% (n = 360,000); in the data active = potentiation above about 50%; inconclusive = mostly about 30% to 49%
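D2 cells co-treated with compound plus 50 nM dopamine (EC20) for 90 min at 37 deg C to detect potentiation. Beta-arrestin recruitment was read as enzyme-fragment luminescence after 1 h at ambient temperature. Full response was set by 57 uM dopamine.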
Active calls of the source: *; ? = inconclusive; / = no result shown.

SMILES	D2 ag-1	D2 PAM-1	D2 antag	D2 ag-2	D2 PAM-2
OCOCCCn1c(C2CCCN2c2nc(-c3ccc(F)cc3)cs2)nc2cc(Cl)c(N3CCCCC3)cc21 (configuration not stated)	-3	/	/	/	-11
N#CCc1ccc(NC(=O)/C=C/c2ccc([N+](=O)[O-])o2)cc1	14	0	32*	0	-7
COc1ccc(S(=O)(=O)N2CC(=O)Nc3ccccc32)cc1Cl	-4	60*	5	0	-1
Cc1ccccc1N1C(=O)CC(Nc2ccc3c(c2)OCO3)C1=O (configuration not stated)	-6	-2	31*	-1	-4
CC1Cc2ccccc2N1C(=O)COC(=O)c1ccco1 (configuration not stated)	1	/	/	/	-10
C/C(=N\NS(=O)(=O)c1ccccc1)c1ccc2c(c1)OCO2	1	9	0	-2	6
S=C(Nc1ccccc1Cl)NC1CCN(Cc2ccccc2)CC1	1	-24	85*	0	-38
CCc1ccc(S(=O)(=O)c2nnn3c2nc(Nc2cc(OC)ccc2OC)c2sccc23)cc1	/	2	/	1	/
O=C(/C=C\c1cccs1)c1c(O)ccc2ccc(=O)oc12	-4	-5	6	3	-39
CC(=O)Nc1ccc(NC(=O)CSc2nnc(-c3cc(C)[nH]n3)n2N)cc1	1	0	5	-1	1
O=C1c2cccc(O)c2C(=O)c2c(O)cc(CO)cc21	14	/	/	/	89*
COc1ccc(-c2cc3c(=O)n(CC(=O)NCCCN4CCN(Cc5ccccc5)CC4)ncn3n2)cc1	-7	-32	37*	1	-18
CN(CC(=O)NC1CCCCC1)S(=O)(=O)c1ccc2c(c1)c(=O)n(C)c(=O)n2C	0	3	-10	0	-9
O=C(CCCCn1c(=O)c2ccccc2n(Cc2cccc(F)c2)c1=O)NCCc1ccccc1	/	2	/	1	/
CC(=O)c1ccc(NC(=O)N[C@@H](CC(C)C)C(=O)O)cc1	-5	-8	-11	0	-22
O=C(OCc1nnc(-c2ccccc2)o1)c1cc(S(=O)(=O)N2CCOCC2)c(Cl)cc1Cl	-1	-3	38*	0	3
COc1cccc(NC(=S)N2CCN(c3ccccn3)CC2)c1	?	-9	-8	32*	4
Cc1c(NC(=O)Nc2ccccc2C(F)(F)F)sc2nc3n(c(=O)c12)CCC(C)CC3 (configuration not stated)	/	-1	/	0	/
COc1ccc(NC(=O)CNS(=O)(=O)c2ccc(Cl)cc2)cc1	1	45*	-4	0	1
Cc1cc(C(=O)Cn2nc(C(=O)O)c3ccccc3c2=O)c(C)n1-c1ccc(OC(F)F)cc1	-4	36*	-14	-1	0
CCOC(CNC(=O)c1cc(C)nn1-c1ccccc1)OCC	2	3	19	0	-6
Cc1sc2ncnc(NC3CCN(Cc4ccccc4)CC3)c2c1C	1	-20	68*	1	-17
COc1cc(C2Nc3cccc4cccc(c34)N2)ccc1O	9	-2	4	0	-6
Cn1cc(CN2CCC(O)CC2)c(-c2ccc(Oc3ccccc3)cc2)n1	-7	-14	10	1	-12
CCC(=O)Nc1ccc2c(c1)OCCO2	0	30*	8	0	2
SMILES	D2 ag-1	D2 PAM-1	D2 antag	D2 ag-2	D2 PAM-2
Cc1oc(-c2ccccc2)cc1C(=O)NC1CCN(Cc2ccccc2)CC1	-12	-10	69*	0	-7
CN(Cc1nc(-c2ccccn2)no1)S(=O)(=O)c1ccccc1	-1	/	37*	4	13
O=C(NCc1ccc(Cl)cc1)c1cc2ccccc2o1	/	/	/	1	/
Cc1cc([N+](=O)[O-])nn1CC(=O)NC(C)c1ccccc1 (configuration not stated)	-1	1	-21	1	-9
COc1ccc(Cl)cc1NC(=S)N1CCN(c2ncccn2)CC1	2	5	12	12	-2
S=C(Nc1ccc(Cl)cc1Cl)N1CCN(c2ccccn2)CC1	2	1	18	8	-1
CSCCC(NC(=O)c1ccc(Cl)cc1)C(=O)OCC(C)=O (configuration not stated)	-6	-4	32*	1	-6
